# Data as given in PubChem BioAssay AID1851 (National Center for Advancing Translational Sciences (NCATS), 2009).
# Several values for one entry are separate records, joined by “and”; a condition that tells them apart may be missing. Equal values may be shown once. Screen size: about 16,000 compounds; about 2,600 (16%) were called active. Another 20% or so got no clear call; they are omitted. A selection follows. Unmarked numbers belong to inactive results. The call rests on the fitted dose curve; in most records, active means well fitted curve in the direction sought with a large enough effect; inconclusive means small, poorly fitted or top-dose-only effect, or effect the other way; inactive means no such curve, though single readings can be large or run the other way.
# Target: Cytochrome P450 2D6 (Homo sapiens) (UniProt P10635)
# Test: Cytochrome panel assay with activity outcomes
# Details: recombinant CYP, pro-luciferin dealkylation, luminescence, p450-cyp2d6; series mostly up to 57.1 µM
# On the % scale 0 is the no-effect control and ±100 the full control effect.
# Cytochrome P450 2D6 (Homo sapiens), sequence (P10635 whole entry, looked up): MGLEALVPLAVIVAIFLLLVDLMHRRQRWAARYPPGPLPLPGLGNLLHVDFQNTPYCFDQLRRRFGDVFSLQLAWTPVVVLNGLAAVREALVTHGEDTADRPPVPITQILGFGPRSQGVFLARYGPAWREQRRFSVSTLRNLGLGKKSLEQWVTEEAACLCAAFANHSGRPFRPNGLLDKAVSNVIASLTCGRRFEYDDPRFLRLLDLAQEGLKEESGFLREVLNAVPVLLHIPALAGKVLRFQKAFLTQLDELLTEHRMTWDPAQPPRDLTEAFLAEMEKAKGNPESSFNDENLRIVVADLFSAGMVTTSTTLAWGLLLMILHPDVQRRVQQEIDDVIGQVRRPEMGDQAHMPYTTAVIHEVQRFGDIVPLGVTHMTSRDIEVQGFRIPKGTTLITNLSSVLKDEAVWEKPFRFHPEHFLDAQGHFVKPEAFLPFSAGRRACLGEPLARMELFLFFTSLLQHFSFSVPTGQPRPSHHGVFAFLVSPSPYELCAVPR
SMILES,AC50,"activity, negative = inhibition"
CCOC(=O)C1C(=O)C=C(c2ccc(NS(C)(=O)=O)cc2)CC1c1ccco1 (stereo not given),inactive,–
O=C(Nc1cccc2ccccc12)/C(=C/c1ccc([N+](=O)[O-])cc1)NC(=O)c1ccccc1,inactive,–
CCCNc1nc(NCC)nc(OC)n1,inactive,–
COc1cccc(C(CC(=O)Nc2cccc3ccccc23)NC(=O)c2ccccc2)c1 (stereo not given),inactive,–
OCCCNc1ncnc2[nH]ncc12,–,15.1% [at 11.4 µM]
Cc1nn(-c2ccccc2)c(Cl)c1C(=O)Nc1c(C)n(C)n(-c2ccccc2)c1=O,inactive,–
O=C(CC(NS(=O)(=O)c1ccc(Cl)cc1)c1ccco1)NCc1ccco1 (stereo not given),5.62 µM (active),–
CN1CCc2[nH]nc(-c3n[nH]c4c3CN(C)CC4)c2C1,–,11.7% [at 11.4 µM]
Cc1cccc(Oc2coc3cc(OC(=O)c4cc5ccccc5oc4=O)ccc3c2=O)c1,inactive,–
O=C(O)c1ccc(CSc2nc3ccccc3o2)cc1,inactive,–
Cc1cc(=O)oc(C)c1C(=O)NCc1ccccc1,inactive,–
CCc1ccc(-c2cc(C(=O)NCc3ccco3)c3ccccc3n2)s1,inactive,–
COc1cc(OC)c(C2N(c3cc(C)on3)C(=O)C3CCCN32)cc1OC (stereo not given),inactive,–
Cc1cccc(C(=O)N/N=C/c2ccc(OCC(=O)N3CCCCC3)cc2)c1,inactive,–
Cl/C(=C\n1cncn1)c1ccc(Cl)cc1Cl,inactive,–
CCOC(=O)c1c(C)n(C)c2ccc(OC)c(NS(=O)(=O)c3ccc(Cl)s3)c12,inactive,–
Cc1ccc(OC(=O)N2CCOCC2)cc1,inactive,–
C[C@H]1[C@@H](O)[C@@H](C)\C=C/C=C\C=C/C=C\C=C/C=C\C=C/[C@@H](O[C@H]2O[C@@H](C)[C@@H](O)[C@@H](N)[C@@H]2O)C[C@@H]2O[C@](O)(C[C@@H](O)C[C@@H](O)[C@@H](O)CC[C@@H](O)C[C@@H](O)CC(=O)O[C@H]1C)C[C@@H](O)[C@H]2C(=O)O (stereo in doubt),inactive,–
CC1=CC(=C2C(=O)c3ccccc3C2=O)C=C(C)O1,inactive,–
COc1cccc(NC(=O)c2oc3ccccc3c2NC(C)=O)c1,inactive,–
C[C@@H]1Oc2ccc(C(=O)C[C@@H](C(=O)O)c3ccc4c(c3)OCO4)cc2O1,–,-15.2% [at 11.4 µM]
O=C(CN1C(=O)NC2(CCCCCC2)C1=O)N1CCN(S(=O)(=O)c2ccc(Cl)cc2)CC1,inactive,–
O=C(O)c1cc(-c2ccc3cc4c(cc3c2)OCO4)nc2ccccc12,–,-6.77% [at 11.4 µM]
CCOC(=O)CCCNC(=O)CCCNC(=O)C(c1ccccc1)c1ccccc1,0.891 µM (active),–

SMILES,AC50,"activity, negative = inhibition"
Cc1cccc(CNc2ncncc2-c2cccc(NS(C)(=O)=O)c2)c1,20 µM (active),–
Cc1ccc(C)c(CN2C(=O)C3CCCN3c3ccc(S(=O)(=O)N4CCOCC4)cc32)c1 (stereo not given),inactive,–
Cc1cccc(C)c1OC[C@@H](N)C(C)C,15.8 µM (active),–
COc1ccc(C2=CSC(/N=C/c3ccc(F)cc3)=NN2)cc1,inactive,–
COc1ccc2nc(SCC(=O)NN)cc(C)c2c1,inactive,–
NC(=O)NC(=O)CSc1nnc(-c2ccco2)n1Cc1ccccc1,inactive,–
CCn1c(SCC(=O)NC2CCCCC2)nnc1-c1cc2cccc(OC)c2o1,inactive,–
Nc1ccc(N=Nc2c(S(=O)(=O)O)cc3ccccc3c2S(=O)(=O)O)cc1,–,8.88% [at 11.4 µM]
CCCSc1cc(N2CCCC2)nc(-c2ccccc2)n1,inactive,–
COc1ccccc1CNc1ncncc1-c1ccc2c(c1)OCO2,2.51 µM (active),–
N#CCCn1c(=O)c(-c2ccc(Cl)cc2)nc2cnc(N3CCOCC3)nc21,inactive,–
Fc1ccc(-c2[nH]ncc2-c2nnnn2-c2ccccc2)c(F)c1,inactive,–
Cn1c(=O)c2c(ncn2C[C@@H](O)CO)n(C)c1=O,inactive,–
CSc1nnc2c(n1)OC(C)N(C(=O)c1ccccc1)c1ccccc1-2 (stereo not given),inactive,–
CN(C)C(=O)c1ccc(-c2nc(Nc3ccncc3)c3ccccc3n2)cc1,inactive,–
COc1ccc(Oc2ncc3nc(-c4cccs4)c(=O)n(C)c3n2)cc1,inactive,–
Cc1nn(CC(O)COc2ccc3c(c2)CCC3)c(C)c1Br (stereo not given),inactive,–
CC1(C)CCCN(C(=O)N2c3ccccc3Sc3ccccc32)C1,inactive,–
COc1ccc(C(=O)N/N=C(\C)Cn2nc([N+](=O)[O-])cc2C)cc1,inactive,–
C=C(C)CN(CC#N)CC(=C)C,–,5.94% [at 11.4 µM]
CN(C)Cc1ccccc1-c1cc(N(C)C)ncn1,1.26 µM (active),–
O=C(/C=C\c1ccc(O)c(O)c1)O[C@@H]1C[C@](O)(C(=O)O)C[C@@H](O)[C@@H]1O,inactive,–
Cc1ccc(S(=O)(=O)N[C@H]2COC(=O)[C@@H](Cc3ccccc3)NC(=O)[C@@H](C)COC(=O)C/C=C\[C@@H]2C)cc1,–,-0.453% [at 11.4 µM] and -0.419% [at 11.4 µM]
O=C(O)c1ccccc1N[C@H](c1ccccc1)c1ccc2cccnc2c1O,–,-6.89% [at 11.4 µM]

SMILES,AC50,"activity, negative = inhibition"
COc1cc(OC)c(C(=O)CCCCN2CCC3(CC2)NC(=O)NC3=O)cc1NS(=O)(=O)c1ccc(C(F)(F)F)cc1,inactive,–
CO[C@H]1COC(=O)[C@H]2CCCN2C(=O)C/C=C\[C@@H](C)[C@H](OC)COC(=O)C/C=C\[C@@H]1C,–,-7.59% [at 11.4 µM]
C[N+](C)(C)CCCSc1nc2ccccc2[nH]1,–,11.4% [at 11.4 µM]
Fc1cccc(F)c1C(Nc1nncs1)Nc1nncs1,–,19.1% [at 11.4 µM]
Cc1cc(C(=O)CSC(=S)SC(C)(C)C)ccc1Cl,–,-0.319% [at 11.4 µM]
O=C(O)COC(=O)Cc1ccccc1Nc1c(Cl)cccc1Cl,inactive,–
CCOC(=O)c1ccc(Nc2nc(C(=O)OCC)nc3ccccc23)cc1,3.98 µM (active),–
CC(=O)Nc1sc2c(c1C(N)=O)CCCC2,inactive,–
COc1ccc(-n2c(=O)c(-c3ccc(F)cc3)nc3cnc(OC)nc32)cc1,inactive,–
CN(C)c1ccc(-c2cncnc2N(C)Cc2ccco2)cc1,12.6 µM (active),–
CCCC(=O)Nc1cc(-c2cn3cccnc3n2)ccc1OC,inactive,–
CNCCCCCCCCSc1nc(C(C)C)ccc1C(=O)c1cccs1,0.00631 µM (active),–
Nc1nc(SCc2ccccc2)c2ncn(Cc3ccccc3)c2n1,–,9.39% [at 11.4 µM]
c1ccc(CCN2CCN=C2Cc2ccccc2)cc1,0.126 µM (active),–
O=C(c1cc(C(F)(F)F)cc(C(F)(F)F)c1)N1CCC2(CC1)CCN(c1ccncc1)CC2,15.8 µM (active),–
O=S(=O)(C[C@H](O)C(Cl)(Cl)Cl)NNc1ccccc1,–,17.4% [at 11.4 µM]
COCC(=O)N1CCC2(CC1)CCN(C(c1ccccc1)c1ccccc1)CC2,12.6 µM (active),–
CCNC(=S)NNC(=O)c1cc(CC(C)C)nc2ccccc12,inactive,–
CCOc1ccc(C(=O)Nc2ccccc2N2CCCC2)cc1,3.16 µM (active),–
CCOc1c(OC(C)=O)ccc(/C=C2\N=C(SCC)SC2=O)c1[N+](=O)[O-],11.2 µM (active),–
O=C(NNc1nc2ccccc2s1)c1ccccc1F,inactive,–
Cc1ccc(/C=C/c2ccc(=O)n(Cc3ccc(Cl)cc3Cl)n2)cc1,inactive,–
Cc1cc(=O)c2c(O)c(O)ccc2o1,inactive,–
Cc1ccc(C(C(=O)NC2CCCCC2)N2CCN(C(=O)c3ccco3)CC2)cc1 (stereo not given),inactive,–

SMILES,AC50,"activity, negative = inhibition"
CCOCCCNC(=O)CCS(=O)(=O)Cc1ccc(C)cc1,inactive,–
Cc1ccc(N=Nc2ccc(N)cc2C)c(S(N)(=O)=O)c1,–,3.5% [at 11.4 µM]
O=C(Nc1cccc(F)c1)N1CCC2(CC1)CCN(C(=O)c1ccco1)CC2,inactive,–
COc1cc(OC)c2c(c1)C(=O)c1cc(OC)cc(OC)c1C2=O,inactive,–
CCOc1ccc(C(=O)Nc2cccc(-c3cc4ccccc4oc3=O)c2)cc1[N+](=O)[O-],inactive,–
COc1ccc2[nH]cc(CCNc3cc(-c4ccccc4C)ncn3)c2c1,7.94 µM (active),–
CCCCN(CC)Cc1ccc(CNC(=O)Nc2ccc(OC)cc2OC)o1,0.501 µM (active),–
O=C1C2C3C=CC(C3)C2C(=O)N1/N=C/c1cn(Cc2ccc(F)cc2)c2ccccc12 (stereo not given),inactive,–
C/C(=N\N1CCN(C2c3ccccc3-c3ccccc32)CC1)c1cccnc1,2 µM (active),–
Cc1nc2ccc(NC(=O)Nc3ccnc4cccnc34)cc2o1,10 µM (active),–
COc1ccc(OC)c(C2CC(=O)C3=C(C2)NC(=O)CC3c2ccc(O)c(OC)c2)c1 (stereo not given),inactive,–
O=[N+]([O-])c1cc(/C=N/N2CCN(C3c4ccccc4-c4ccccc43)CC2)ccc1Cl,inactive,–
O=S(=O)(O)c1cc(O)c2c(N=Cc3ccccc3O)cc(S(=O)(=O)O)cc2c1,–,-8.82% [at 11.4 µM]
Cc1ccccc1-c1nc(CS(=O)CC(=O)NCCN2CCN(Cc3ccccc3)CC2)c(C)o1 (stereo not given),14.1 µM (active),–
Cc1onc(-c2ccccc2Cl)c1C(=O)NCC(=O)O,inactive,–
N#Cc1cccc(NC(=O)N2CCCC3(CCN(C(=O)c4cc(C(F)(F)F)cc(C(F)(F)F)c4)CC3)C2)c1,inactive,–
CN1CCN(c2nc(-c3ccccc3)cc(C(F)(F)F)n2)CC1,17.8 µM (active),–
CCC1C(=O)OCC1Cc1cncn1C (stereo not given),inactive,–
COc1ccc2[nH]cc(CCNc3nc(-c4ccoc4)nc4ccccc34)c2c1,12.6 µM (active),–
CCn1c2ccccc2c2cc(N=C3SC(CC(=O)Nc4ccccc4OC)C(=O)N3C)ccc21 (stereo not given),inactive,–
N#C/C(=N\O)c1nc(-c2ccccc2)cs1,inactive,–
CCOc1ccc(-c2nn(-c3ccccc3)cc2/C=C2\SC(N)=NC2=O)cc1C,inactive,–
CCC(CC)c1nnc(NC(=O)c2cccc(S(=O)(=O)N3CCc4ccccc43)c2)s1,inactive,–
